An excerpt weighted towards active compounds, which were near 3.5% of everything screened.
FBW7 act – FBW7 E3 ligase activators, primary screen, biochemical, AlphaScreen, human; AlphaScreen FBW7–phospho-cyclin E peptide binding, activator screen; normalized activity (activation), % at 26.1 µM; actives 0.13% (n = 650,000); in the data active = normalized activity above about 1.9%;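 also: purified mutant Fbw7 with reduced substrate affinity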
TEAD-YAP block – TEAD-YAP interaction inhibition, primary screen, TEAD-YAP interaction inhibitor project, luminescence, HEK-TIYL cells. TEAD-Gal4/YAP UAS-luciferase luminescence. inhibition, % at 9.12 µM. actives 1.4% (n = 640,000). AID 1259422, 2018; in the data active = inhibition above about 32%
GPR151 activ – activators of human GPR151, primary screen, cell-based, PathHunter beta-arrestin, luminescence; PathHunter beta-arrestin GPR151 cells; G-protein coupled receptor 151 (Homo sapiens), Q8TDV0; AID 1508602, 2020; activation, % at 11.2 µM; actives 1% (n = 650,000); in the data active = activation above about 4.9%
MITF primary – MITF inhibitors, primary screen, biochemical, AlphaScreen, human; Microphthalmia-associated transcription factor (Homo sapiens), O75030; AID 1259374, 2018; AlphaScreen MITF homodimerization, bead proximity signal; inhibition, % at 2.6 µM; actives 0.91% (n = 650,000); in the data active = inhibition above about 50%
Target sequence (O75030 whole entry, looked up): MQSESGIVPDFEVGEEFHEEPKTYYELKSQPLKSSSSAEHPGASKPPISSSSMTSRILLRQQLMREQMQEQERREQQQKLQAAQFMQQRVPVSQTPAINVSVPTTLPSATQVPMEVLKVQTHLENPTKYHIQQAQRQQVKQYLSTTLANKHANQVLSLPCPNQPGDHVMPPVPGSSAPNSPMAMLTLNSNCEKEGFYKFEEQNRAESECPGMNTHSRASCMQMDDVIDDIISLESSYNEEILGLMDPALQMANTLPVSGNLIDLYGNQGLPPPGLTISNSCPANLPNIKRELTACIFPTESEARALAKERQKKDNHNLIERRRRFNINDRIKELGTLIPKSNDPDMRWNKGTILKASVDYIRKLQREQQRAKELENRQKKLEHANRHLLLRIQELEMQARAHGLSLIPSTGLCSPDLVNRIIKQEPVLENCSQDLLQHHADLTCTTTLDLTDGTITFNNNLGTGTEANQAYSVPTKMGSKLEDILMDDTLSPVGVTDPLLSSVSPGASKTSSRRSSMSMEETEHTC
Each line names hits and unclear results; the compound was inactive in the other large screens; ! = repeats disagree.

COc1cccc2c1C(=O)c1c(O)c3c(c(O)c1C2=O)C[C@@](O)(C(=O)CO)C[C@@H]3O[C@H]1C[C@H](N)[C@@H](O)[C@H](C)O1	TEAD-YAP block 61.6
COc1cccc(/C=C2/SC(=S)N(CCCC(=O)O)C2=O)c1OC	TEAD-YAP block 80
COc1ccc(C2CC(=O)c3c([nH]c(C(=O)OCCSC)c3C)C2)cc1OC (stereo not drawn)	TEAD-YAP block 43.7
Oc1ccc(Br)cc1CN1CCN(Cc2ccncc2)CC1	MITF primary 54
Brc1ccc(-c2nc(-c3ccccn3)no2)cc1	TEAD-YAP block 90.3
COc1ccc(-c2cc(NCCN(C(C)C)C(C)C)ncn2)cn1	none
CC1CCCN(C(=O)c2cccc(Cl)c2)C1 (stereo not drawn)	none
CCn1c(O)c(C2=NCCC2)c2ccccc21	none
CC1=NN(c2cc(C)cc(C)c2)C(=O)C1	none
CCOCC(=O)Nc1nnc(C(CC)CC)s1	none
Nc1nc(NCc2cccnc2)cc(NCc2cccc(C(F)(F)F)c2)n1	none
COC(=O)C1=C(C)NC2=C(C(=O)CC(c3cccs3)C2)C1c1cc(OC)c(Br)cc1OC (stereo not drawn)	TEAD-YAP block 60
CC1CN(C2CCN(Cc3cccc(Br)c3)CC2)CC(C)O1 (stereo not drawn)	none
Cc1ccc(Oc2ncnc3c2cnn3-c2ccccc2)cc1	TEAD-YAP block 50.8
CCN(c1ccccc1)S(=O)(=O)c1cc(C(=O)Nc2ccc(Oc3ccccc3)cc2)ccc1F	TEAD-YAP block 49.0
Cc1noc(C)c1-c1nc(Nc2ccccc2)c2ncn(C3CCCCC3)c2n1	TEAD-YAP block 75
Cc1cccn2cc(CNC(=O)c3ccc(Cl)cc3)nc12	none
CCN(c1ccccc1)c1ncnc(N)c1[N+](=O)[O-]	TEAD-YAP block 52.3
CCOc1ccc(NC(=O)c2ccc(F)c(S(=O)(=O)N(Cc3ccco3)CC3CCCO3)c2)cc1 (stereo not drawn)	TEAD-YAP block 46.2
O=C1N/C(=C/c2ccc(F)cc2)C(=O)N1Cc1ccc(Br)cc1	none
CCOC(=O)N1CCN(c2c(NCc3ccc(F)cc3)c(=O)c2=O)CC1	TEAD-YAP block 54.6
CCC1=NC(C(F)(F)F)(C(F)(F)F)N=C2SCCN12	none
CC1C/C(=C/c2ccncc2)C(=O)/C(=C/c2ccncc2)C1 (stereo not drawn)	TEAD-YAP block 94
COc1cccc(-c2cnn3c(N4CCC[C@H]4CO)ccnc23)c1	TEAD-YAP block 59
C[C@H]1C(=O)N2CCN(CC3CCCCC3)C[C@@H]2C(=O)N1C	none
Nc1nc(-c2ccccc2)cc(N2CCCC2)n1	TEAD-YAP block 45
CCCCP(=Nc1ccccc1)(N(CC)CC)N(CC)CC	TEAD-YAP block 92.1
CCN(CC)S(=O)(=O)c1cc(C(=O)Nc2ccc(Br)cc2)ccc1F	none
O=C1OCCN1c1ccc(Nc2nccc(-c3cncc(N4CCOCC4)c3)n2)cc1	TEAD-YAP block 39
CCOC(=O)c1cnc(SCC(=O)N(C)C2CCCCC2)nc1N	none
O=C1NC(=O)N(c2ccc(F)cc2)C(=O)/C1=C\c1ccc(SCc2ccco2)o1	MITF primary 87
FC(F)(F)c1ccc(Cn2cnc3c(Nc4ccc(N5CCOCC5)cc4)nc(N4CCOCC4)nc32)cc1	none
CCN(CC)C(=O)C1CCCN(c2nc(NC3CC3)c3ncn(C4CCCCC4)c3n2)C1 (stereo not drawn)	none
Nc1nnnn1/N=C/C=C/c1cccc([N+](=O)[O-])c1	none
O=C(O)CC1S/C(=N/N=C/c2ccccc2OCc2ccccc2)NC1=O (stereo not drawn)	none
Nc1ccc2c(c1)C(=O)N(c1ccc(O)cc1)C2=O	none
COc1ccccc1N1CCN(c2ncc(C(=O)Nc3cc(OC)c(OC)c(OC)c3)c3ccccc23)CC1	TEAD-YAP block 55.9
CC(=O)Oc1ccccc1/C=C/c1nc2ccccc2c(=O)o1	TEAD-YAP block 59
Cc1ccc(NC(=O)CSc2nc(-c3ccc([N+](=O)[O-])cc3)nn2CC(=O)Nc2ccc(C)cc2C)c(C)c1	none
O=C(CSc1nc(Nc2ccc(F)c(F)c2)c2ccccc2n1)NCC1CCCO1 (stereo not drawn)	none

Screening data deposited in PubChem by The Scripps Research Institute Molecular Screening Center.
